Hits are enriched below; roughly 2.4% of the tested compounds scored in any of these assays.
ATXN2 expr inh: Primary qHTS for Inhibitors of ATXN expression; HEK-293 ATXN2-luciferase reporter, luminescence, 24 h; Potency, µM (titrated, usually from 57 µM), without a hit: top-dose activity change, negative = inhibition, hits mostly inhibitors; 0.72% of 360,000 active; AID 1745845, 2022; note: % is set by controls: 0 for no effect and ±100 for the full control effect; nearly all actives have a fitted effect of over 55% in size
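qHTS (up to 57 uM final) was run with 24 h compound exposure of reporter cells at 37 °C. Each well was multiplexed: SteadyGlo luminescence measured ATXN2-luciferase expression after a fluorogenic Gly-Phe-AFC viability readout (25 uM final).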
TGFb inhibitor: qHTS for Inhibitors of TGF-b | HepG2 CAGA-GFP TGF-b/SMAD3 reporter, GFP fluorescence, 18 h; TGF-beta stimulated, 500 pg/mL final | Potency, µM (series often up to 46.1 µM), inactives show at the top dose activity, negative = inhibition, hits mostly inhibitors | 1.2% of 410,000 active | AID 588855, 2011; note: % is set by controls: 0 for no effect and ±100 for the full control effect; nearly all actives have a fitted effect of over 65% in size
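Inhibition was scored as loss of TGF-beta-induced (500 pg/mL final, 18 hours, 37 degrees C) GFP in HEPG2 cells carrying a CAGA-GFP reporter, in DMEM with 1% FBS. Well GFP was summed per cell; Activity was normalised to unstimulated and stimulated DMSO wells, then concentration-response fitting.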
S2 tox: Viability Counterscreen for Primary qHTS for Inhibitors of ATXN expression; Potency, µM (highest dose often 56.7 µM), actives largely listed as cytotoxic; 0.49% of 400,000 active; S2 cells (HEK-293 line with an ATXN2-luciferase reporter) viability, CellTiter-Fluor protease fluorescence, 24 h; note: nearly all actives have a fitted effect of over 40% in size
HepG2 tox: qHTS for Inhibitors of TGF-b: Cytotox Counterscreen. HepG2 CAGA-GFP viability, ATP luminescence, 18 h. Potency, µM (highest dose often 46.1 µM), for inactives: at the highest dose activity change, negative = cytotoxicity, usual class: cytotoxic. 0.76% of 410,000 active. AID 588856, 2011
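CellTiter-Glo luminescence gave cytotoxicity after 18 hours at 37 degrees C. The cells were HepG2 CAGA-GFP in 1% FBS DMEM, stimulated with 500 pg/mL TGF-beta after compound addition. %Activity was normalised to no-cell wells (complete cell-killing) and DMSO (no toxicity), and curves were fitted and classified.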
Anesthetic bind: qHTS Assay for Identification of Novel General Anesthetics | Ferritin light chain (Equus caballus), P02791 | apoferritin/1-aminoanthracene competitive binding, fluorescence | Potency, µM (titrated, usually from 77.5 µM), for the others: at the top dose activity change, negative = displacement, most hits filed as inhibitors | 0.074% of 350,000 active; note: % is set by controls: 0 for no effect and ±100 for the full control effect; nearly all actives have a fitted effect of over 20% in size
Target sequence (P02791 2-175 limits assumed): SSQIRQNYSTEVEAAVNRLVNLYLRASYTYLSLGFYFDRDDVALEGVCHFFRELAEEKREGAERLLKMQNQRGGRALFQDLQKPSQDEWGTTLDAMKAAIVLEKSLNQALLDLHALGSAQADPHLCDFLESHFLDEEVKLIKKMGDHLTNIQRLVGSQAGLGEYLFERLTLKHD
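Horse-spleen apoferritin (10 uM) was mixed with 50% saturated 1-aminoanthracene in PBS, exposed to compounds for 10 min at room temperature, and read for fluorescence (ex 380 nm, em 535 nm). Competitive displacement was fitted with a four-parameter Hill equation.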
The depositor's hits bear a star; i = inactive; ? = inconclusive; / = not tested or not shown; ! = repeats disagree; [ ] = another dose, or the depositor's remark. Calls come from the whole dose curve; as a rule, active = well fitted curve in the direction sought with a large enough effect; inconclusive = small, poorly fitted or top-dose-only effect, or another doubt; inactive = no such curve, though single readings can be large; an effect the other way counts as inactive or inconclusive. Potency is the fitted concentration of half-maximal effect.

SMILES	ATXN2 expr inh	TGFb inhibitor	S2 tox	HepG2 tox	Anesthetic bind
CCOC(=O)c1c(-c2ccccc2)c2cc(OC)ccc2n1CCCN(C)C	/	?	i	18µM*	-5%
Cc1c(C)n(Cc2ccccc2)c2ccc(C(=O)OCCCN(C)C)cc12	-31%	?	?	18µM*	-3%
CCN(CC)c1ccc2c(c1)oc(=O)c1c(Cl)cc(=O)oc12	?	?	?	14µM*	-15%
CCCOC(=O)c1ccc(Oc2c(-c3ccc(OCC)cc3O)n[nH]c2C)cc1	?	11µM*	/	11µM*	0%
O=S(=O)(NCc1nnc2n1CCN(Cc1ccccc1Cl)CC2)c1ccccc1	/	/	i	/	/
CCCC(=O)NC(c1cccs1)c1cc([N+](=O)[O-])c2cccnc2c1O (stereo not drawn)	?	-32%	?	-18%	-3%
OC(c1cccc(Cl)c1)c1ncc(-c2ccc(Oc3ccccc3)cc2)[nH]1 (stereo not drawn)	?	18µM*	/	11µM*	/
CCOC(=O)c1c(C)n(CCNC(C)=O)c2ccc(OC)cc12	7%	-2%	i	-17%	-5%
c1ccc2c(CCNc3ccc(Nc4ccncc4)cc3)c[nH]c2c1	15µM*	/	/	/	/
CN1CCN(C2=C(NS(=O)(=O)c3cccs3)C(=O)c3ccccc3C2=O)CC1	?	?	i	-27%	-10%
N#CCSc1nnc(-c2sc3ccccc3c2Cl)o1	-9%	0%	i	-34%	-8%
O=C(O)C[C@H](O)C[C@H](O)C=Cc1c(C2CC2)nc2ccccc2c1-c1ccc(F)cc1	33%	/	/	/	/
COC(=O)c1cccc(C(=O)N2CCc3c(C(=O)OC)c(OCc4ccccn4)cc(=O)n3CC2)c1	/	/	i	/	/
COc1ccc(C=Cc2cc(OC)c(OC)c(OC)c2)cc1NC(=O)[C@H](N)CO	-11%	/	/	/	/
Cc1sc2nc(C(C)C)nc(SCC(=O)N3CCN(C(=O)c4ccco4)CC3)c2c1C	32µM*	-50%	/	-13%	?
O=C(O)c1ccc2c(c1)nc(Nc1cccc(Cl)c1)c1ccncc12	9.7µM*	/	/	/	/
CC(OC(=O)c1ccc2ccccc2c1)C(=O)N(C)Cc1ccccc1 (stereo not drawn)	-26%	-20%	i	-32%	/
C=C1C(=O)OC(CCCCCCCC)C1C(=O)O (stereo not drawn)	10%	/	/	/	5%
O=C(O)c1ccc(Nc2ccc([N+](=O)[O-])c3nonc23)cc1	-3%	3%	?	-2%	-14%
CC(OC(=O)c1ccc(-c2ccc(O)cc2)cc1)C(=O)NC1CCCCC1C (stereo not drawn)	-4%	-12%	i	-21%	/
O=C(c1ccccc1)N1CCSc2sccc2C1=O	4.7µM*	-9%	i	-8%	?
Cc1ccc(N(Cc2cccs2)C(=O)c2ccccc2Cl)cc1	-9%	?	?	-10%	3%
CCN1CCN(CCCN(Cc2ccco2)C(=S)Nc2ccc(Cl)c(C)c2)CC1	-22%	-12%	i	11µM*	-13%
CCOc1cc(/C=C2\SC(=S)N(N3CCOCC3)C2=O)ccc1O	/	-7%	i	-11%	3%
COc1cccc(C(=O)N2CCC(c3nc4ccccc4s3)CC2)c1	0%	?	?	-6%	-11%
SMILES	ATXN2 expr inh	TGFb inhibitor	S2 tox	HepG2 tox	Anesthetic bind
CCCCC/C(C=O)=C\c1ccccc1	12%	/	i	/	/
N#Cc1c(NC(=O)c2ccccc2Cl)n(Cc2ccccc2)c2nc3ccccc3nc12	-39%	7.9µM*	i	-27%	1%
CCOC(=O)N1CCN(Cc2nc3cc(NC(=O)CC(C)C)ccc3n2C(C)C)CC1	/	/	/	2%	-6%
COc1ccc(/C=C/C(=O)Nc2ccc(C)c(S(=O)(=O)N3CCOCC3)c2)cc1	22µM*	-14%	?	-11%	/
Cc1cc(C)cc(NC(=O)CSc2nc(=O)n3cc(C)ccc3n2)c1	-5%	16%	i	0%	/
Cc1noc2ncnc(N3CCCC(C(=O)Nc4cccc(C(F)(F)F)c4)C3)c12 (stereo not drawn)	20µM*	?	/	-13%	?
Cc1ccc(CNC(=O)c2c[nH]c3ccc(S(=O)(=O)Nc4ccc(C(C)C)cc4)cc3c2=O)cc1	/	?	/	11µM*	-16%
O=C(/C=C/c1ccc(OC2CSC2)cc1)c1ccccc1	?	?	?	6.3µM*	?
COc1ccc(O)c(/C=N/NC(=O)c2ccc(CSc3nc(C)cc(C)n3)cc2)c1	4.5µM*	?	i	-37%	36%
C#CCOCCOCCOCCNc1nc(N2CCN(C(=O)CCCCCCCCCCNC(=O)[C@H]([C@@H](C)CC)n3cc(CCCCCN)nn3)CC2)nc(N2CCN(C(=O)CCCCCCCCCCNC(=O)[C@H](CO)n3cc(CCCCCN)nn3)CC2)n1	?	?	22µM*	14µM*	/
CC(=O)Nc1ccc(N=Cc2c(O)c3ccccc3oc2=O)cc1	-6%	12%	i	1%	15%
CCOc1ccccc1NC(=O)c1cc2ccc3cccnc3c2[nH]1	/	-4%	/	-12%	21%
Cc1c(NC(=O)c2cccs2)cccc1-c1nc2cc(Cl)ccc2o1	-7%	?	i	7%	-1%
CCN1CCN(C2=C(NS(=O)(=O)c3ccc(Br)cc3)C(=O)c3ccccc3C2=O)CC1	/	13µM*	?	18µM*	?
C[C@@]12CCC3[C@@](CCC4[C@@]3(C)CCC[C@@]4(C)C(=O)N3CCCCC3)(CC1=O)C2 (stereo partly drawn)	-11%	?	i	-12%	/
CC(=O)Nc1ccc(N2CCN(c3ccc(C(F)(F)F)cn3)CC2)nc1	-37%	-3%	i	-40%	-2%
Oc1c(CN2CCN(c3ccccc3)CC2)cc(Br)c2cccnc12	4.5µM*	?	?	-42%	-2%
CCN(CCC#N)c1ccc(/C=C/c2ccnc3ccccc23)cc1	/	?	/	-44%	/
CC(CSC(=O)c1ccccc1)C(=O)N1C[C@@H](Sc2ccccc2)C[C@H]1C(=O)O (stereo partly drawn)	9%[25.6 µM]	/	i	/	/
Cc1ccc(/C=C2/CNC/C(=C/c3ccc(C)cc3)C2=O)cc1	?	10µM*	?	-51%	/
NS(=O)(=O)c1ccc(N=Nc2c(O)ccc3ccccc23)cc1	-6%	?	?	-74%	-14%
O=C(CC1C(=O)N(c2ccccc2)C(=O)N1CCC1=CCCCC1)Nc1ccc(F)cc1 (stereo not drawn)	-22%	11µM*	?	-39%	-13%
Cc1ccccc1OCc1nc(-c2ccc(NC(=O)c3ccc4c(c3)OCO4)cc2)no1	?	?	?	20µM*	-10%
COCC(=O)Nc1cc(C(=O)NC2CCCc3ccccc32)c2c(c1)nc(-c1ccncc1)n2C (stereo not drawn)	/	/	i	/	/
